Results from PubChem BioAssay AID651957 (The Scripps Research Institute Molecular Screening Center, 2012).
In all, about 370,000 compounds went through this assay and about 620 (0.17%) were called active.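 Rule for the calls: active = inhibition above the mean inhibition of all tested compounds plus 3 SD, set per campaign (cut at about 52% in these data); inactive = the rest.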 Many of the other results were omitted from the sample, so actives are more common in it than they were.

Target: Nuclear receptor coactivator 2 (Homo sapiens) (UniProt Q15596)
Sequence (Q15596 whole entry, looked up, the tested form may be a part): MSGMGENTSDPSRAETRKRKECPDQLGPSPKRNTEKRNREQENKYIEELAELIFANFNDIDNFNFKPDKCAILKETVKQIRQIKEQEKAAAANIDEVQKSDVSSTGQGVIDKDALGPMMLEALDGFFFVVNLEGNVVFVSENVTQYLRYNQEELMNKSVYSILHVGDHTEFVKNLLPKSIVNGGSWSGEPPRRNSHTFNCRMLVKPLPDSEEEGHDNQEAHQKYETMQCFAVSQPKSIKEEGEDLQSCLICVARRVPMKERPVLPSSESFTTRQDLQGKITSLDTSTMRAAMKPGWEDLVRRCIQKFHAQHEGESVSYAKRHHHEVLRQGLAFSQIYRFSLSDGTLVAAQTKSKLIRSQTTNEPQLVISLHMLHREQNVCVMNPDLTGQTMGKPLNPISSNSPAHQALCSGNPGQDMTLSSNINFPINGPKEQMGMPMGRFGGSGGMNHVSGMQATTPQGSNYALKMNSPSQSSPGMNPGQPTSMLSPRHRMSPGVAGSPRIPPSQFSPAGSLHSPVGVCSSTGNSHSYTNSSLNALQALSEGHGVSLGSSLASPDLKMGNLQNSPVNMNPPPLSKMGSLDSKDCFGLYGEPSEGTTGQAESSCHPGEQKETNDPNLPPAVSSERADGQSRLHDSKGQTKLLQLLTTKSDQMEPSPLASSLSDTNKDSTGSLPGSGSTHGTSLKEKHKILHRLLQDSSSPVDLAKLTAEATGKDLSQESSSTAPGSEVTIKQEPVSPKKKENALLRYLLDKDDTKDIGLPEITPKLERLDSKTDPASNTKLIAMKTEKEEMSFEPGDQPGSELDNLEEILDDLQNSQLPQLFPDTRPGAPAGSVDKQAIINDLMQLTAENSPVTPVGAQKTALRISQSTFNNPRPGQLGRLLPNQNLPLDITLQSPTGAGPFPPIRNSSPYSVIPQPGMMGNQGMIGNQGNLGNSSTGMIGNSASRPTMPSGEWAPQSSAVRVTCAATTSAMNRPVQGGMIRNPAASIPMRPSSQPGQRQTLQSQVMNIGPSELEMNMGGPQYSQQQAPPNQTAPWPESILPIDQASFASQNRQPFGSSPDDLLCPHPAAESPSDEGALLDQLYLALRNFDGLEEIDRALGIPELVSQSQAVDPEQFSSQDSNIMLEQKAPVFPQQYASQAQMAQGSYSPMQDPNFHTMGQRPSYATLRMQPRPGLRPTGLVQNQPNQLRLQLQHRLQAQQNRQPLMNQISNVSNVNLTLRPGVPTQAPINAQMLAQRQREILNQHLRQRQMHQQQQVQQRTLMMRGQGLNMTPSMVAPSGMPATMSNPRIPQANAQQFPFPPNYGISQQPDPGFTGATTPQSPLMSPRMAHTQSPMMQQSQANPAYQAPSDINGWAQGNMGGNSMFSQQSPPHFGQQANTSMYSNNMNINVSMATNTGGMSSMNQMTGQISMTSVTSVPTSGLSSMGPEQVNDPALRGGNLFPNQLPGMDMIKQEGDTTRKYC
Assay: decrease of SRC2 fusion reporter luminescence – cell-based, SRC2 inhibitor project, primary screen (AID 651957);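 note: 0% = DMSO treated cells and 100% = cells given Gossypol at 36 µM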
Settings: HEK293 GAL4-SRC2 luciferase reporter, at 9 µM, stronger effect = higher value

SMILES	inhibition
Cc1ccccc1CCC[C@@H](CC1CCCCC1)CN(C)C(=O)Oc1ccccc1	-0.22% (inactive)
COP(=O)(Sc1ccccc1)C(Cc1ccccc1)NC(=O)OCc1ccccc1 (stereo not given)	2.58% (inactive)
Brc1ccc2c(c1)CNCc1cnnn1-2	-46.2% (inactive)
CC(C)n1c(=O)c(C=Nc2ccc(Br)cc2)c(O)n(Cc2ccco2)c1=O	8.44% (inactive)
O=C(COc1ccc2ccccc2c1)N1CCN(Cc2ccncc2)CC1	9.05% (inactive)
COC1C(O)C(C)OC(OC2CCC3(C=O)C(CCC4C3CCC3(C)C(C5=CC(=O)OC5)CCC43O)C2)C1O (stereo not given)	55% (active)
C[C@]12CC[C@H](O)C[C@H]1CC[C@@H]1C2CC[C@]2(C)[C@@H](C3=CC(=O)OC3)[C@@H](O)C[C@]12O (stereo not given in full)	10.7% (inactive)
CC1([N+](=O)[O-])COP(=O)(Nc2ccc(F)cc2)OC1 (stereo not given)	-54.9% (inactive)
CCC(C)(O)C(=O)OC1C(=O)OC2CC3C(C)=CC(=O)C(O)C3(C)C3C4(O)OCC23C1C(C)C4O (stereo not given)	74.8% (active)
CCN1CCN(C(=O)Cc2coc3cc(C)cc(C)c23)CC1	-5.27% (inactive)
